The list is not random: actives were taken first. Their share in the collection is about 1%.
PrP 5UTR inh – inhibition of PrP 5' UTR reporter expression; cell-based PrP 5' UTR mRNA reporter, plate reader; inhibition, % (test concentration not listed); 340,000 compounds, 0.35% hits; AID 488862, 2010; in the data active means inhibition above about 52%; further: 0 = median of the neutral control wells
BioA inh – M. tuberculosis BioA enzyme inhibitors, primary screen, biochemical, plate reader, single point, HTS | inhibition, % at 9.99 µM | purified M. tuberculosis BioA enzyme | AID 602481, 2012 | 360,000 compounds, 0.096% hits | 7,8-diaminopelargonic acid synthase BioA (Mycobacterium tuberculosis); in the data active means inhibition above about 40%
Mtb hypoxia rep – PubChem AID 1159583; fluorescence inhibition, % (no concentration beside the values); M. tuberculosis hypoxia-regulated fluorescent reporter, fluorescence; 300,000 compounds, 0.1% hits; in the data active means fluorescence inhibition mostly above about 23%, no sharp cut-off; inactive means mostly below about 17%
FadD28 FP inh – inhibitors of FadD28 bisubstrate probe binding, primary screen, biochemical, fluorescence polarization, single point. Mycobacterium tuberculosis FadD28 fatty-acid-AMP ligase. inhibition, % at 12.5 µM. 360,000 compounds, 0.22% hits; in the data active means inhibition above about 8.5%, passing the limit was not always enough
TcdB inh – TcdB glycohydrolase inhibitors, primary screen, biochemical, single point, plate reader; Toxin B (Clostridioides difficile), P18177; TcdB glycohydrolase enzymatic assay; inhibition, % at 9.99 µM; 350,000 compounds, 0.24% hits; in the data active means inhibition above about 10%
SSB-PriA inh – inhibitors of Klebsiella pneumoniae PriA binding to SSB C-terminal tail, primary screen, biochemical, AlphaScreen | 430,000 compounds, 0.6% hits | AlphaScreen SSBct-PriA binding, biotinylated peptide | PriA–SSB C-terminal tail interaction (Klebsiella pneumoniae) | inhibition, % at 33 µM; in the data active means inhibition mostly above about 37%, no sharp cut-off; inactive means mostly below about 20%;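 further: plate controls were negative control peptide for no effect and reference peptide for full effect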
* hit, by the source's call; i = inactive; nt = not tested or not shown; ! = not active in a repeat.

SMILES	PrP 5UTR inh	BioA inh	Mtb hypoxia rep	FadD28 FP inh	TcdB inh	SSB-PriA inh
C[C@@H]1CCCCO[C@@H](CN(C)S(C)(=O)=O)[C@@H](C)CN([C@H](C)CO)C(=O)c2cc(NS(=O)(=O)c3ccc(Cl)cc3)ccc2O1	nt	-2	nt	nt	2	nt
O=C(NCc1cncc(-c2cccs2)c1)c1ccc(C(F)(F)F)nc1	nt	nt	nt	nt	nt	-5
O=[N+]([O-])c1cccc(CNc2ccc3c(c2)CCC3)c1	-17	1	11	1	nt	69*
Clc1cccc(CSc2ncn(-c3ccccc3)n2)c1	-30	0	-1	2	0	-57
CCc1cccc2c(/C=N/NC(=O)c3cccc(S(=O)(=O)Nc4ccccc4Cl)c3)c[nH]c12	-27	nt	nt	34*	nt	nt
C=CCOCC(O)Cn1c(NCc2ccco2)nc2c1c(=O)[nH]c(=O)n2C (stereo unspecified)	nt	nt	nt	nt	nt	67*
O=c1ccc2[n+]([O-])c3ccc(O)cc3oc-2c1	-31	nt	0	98*	-3	0
Cc1cc(C)c(Nc2n[nH]c(=S)s2)cc1C	nt	-2	nt	-3	1	nt
Cc1ccc(NC(=O)C2OCCc3ccccc32)cc1C (stereo unspecified)	-61	-1	2	-3	11*	-20
O=c1cc(O)c2ccc(O)cc2o1	-5	0	nt	6	1	-10
N#Cc1ccc(NCC(=O)N2CCN(S(=O)(=O)c3ccccc3)CC2)cc1	-8	0	43*	0	0	-8
O=C(COC(=O)c1ccccc1Cl)NCc1cccs1	nt	-2	nt	0	-2	nt
Cc1ccccc1NC(=S)c1ccc2ccccc2n1	-33	0	1	-5	0	65*!
CCCNC(=O)N1[C@@H](CO)[C@H](c2ccccc2)[C@@H]1CNC(=O)c1cccc(F)c1	nt	-6	nt	nt	-2	nt
Cn1cccc1-c1cc(C(=O)N/N=C/c2cccc(Br)c2)[nH]n1	nt	nt	nt	nt	nt	47*
O=c1c2ccccc2[nH]c(=S)n1-c1cccnc1	nt	nt	3	nt	1	-10
CC(C)NC(=O)N(C)C[C@@H]1Oc2cc(C3=CCCC3)ccc2S(=O)(=O)N([C@@H](C)CO)C[C@H]1C	nt	2	nt	nt	-1	nt
CCCCCOc1ccc(C(=O)NC(CCC)C(=O)O)cc1 (stereo unspecified)	4	-1	15	-3	nt	-6
CC/C(C)=N/Nc1ccc(S(=O)(=O)N2CCCC2)cc1[N+](=O)[O-]	-10	-1	nt	-3	-10	nt
Cc1cccc(-n2c(Cc3cccn3C)nnc2SCC(=O)N2CCN(c3ccccc3)CC2)c1C	nt	nt	nt	nt	nt	36*
CC(C)CNC(=O)c1c(F)c(F)c(F)c(F)c1F	-6	0	10	0	10*	-6
O=C(NCC1COc2ccccc2O1)c1ccc(Cl)cc1 (stereo unspecified)	-55	2	17	-2	nt	-27
CC(=O)Nc1ccc(C(=O)OCC(=O)NC(=O)NC2CCCCC2)cc1	-9	-2	1	-3	nt	-14
Cn1cccc1Cc1nnc(SCC(=O)Nc2ccccc2F)n1-c1ccccc1	nt	nt	nt	nt	nt	37*
C[C@@H]1CN([C@@H](C)CO)S(=O)(=O)c2ccc(C#Cc3ccncc3)cc2O[C@H]1CN(C)C(=O)C1CC1	nt	1	nt	nt	11*	nt
SMILES	PrP 5UTR inh	BioA inh	Mtb hypoxia rep	FadD28 FP inh	TcdB inh	SSB-PriA inh
O=C(O)c1cccc(N/N=C/c2ccc(-c3ccccc3)cc2)c1	-5	nt	nt	7	-3	nt
CC(=O)c1ccc(NC(=O)Nc2ccc(NS(=O)(=O)c3ccc(C)cc3)cc2)cc1	-9	nt	6	11*	nt	10
CC/C(=N\NC(=O)c1ccc2c(c1)OCO2)c1ccccc1	-16	2	nt	-3	4	nt
COc1ccc(-c2cc3c(=O)n(CC(=O)Nc4cccc(Cl)c4)nc(C)n3n2)cc1	-26	-2	nt	-2	2	44*
COc1ccc(NN=C(C(N)=O)C2=NC(C)(C)Cc3ccccc32)cc1	nt	nt	9	nt	nt	78*
CC(C)(C)NC(=O)COc1ccc(S(=O)(=O)N2CCCC2)cc1	-22	9	3	0	1	-5
O=C(O)c1cc(S(=O)(=O)Nc2ccc3cn[nH]c3c2)ccc1Cl	-12	0	-9	0	10*	-9
CN(C)C(=O)Cn1cc(-c2ccc(F)cc2)cn1	nt	nt	nt	nt	nt	38*
c1ccc(-c2ccc(-c3ccccn3)nn2)nc1	nt	nt	nt	nt	nt	106*
C[C@H]1CN([C@@H](C)CO)C(=O)c2cc(-c3cccnc3)cnc2O[C@H]1CN(C)Cc1ccc(-c2ccccc2)cc1	nt	4	nt	nt	-2	nt
O=C(Nc1cnc(N2CCCC2)nc1)c1ccccn1	nt	nt	nt	nt	nt	-17
CCCN1CCCc2cc(CCNS(=O)(=O)c3ccc(NC(C)=O)cc3C)ccc21	nt	nt	nt	nt	nt	70*
COc1ccccc1-n1nnc(C(=O)OCc2nc(-c3ccc(Cl)cc3)oc2C)c1C	nt	nt	nt	nt	nt	-5
O=C(NCC(c1cccc2ccccc12)N1CCCC1)C(=O)Nc1ccc2c(c1)OCCO2 (stereo unspecified)	nt	nt	nt	nt	nt	48*
C[C@@H](NC(=O)C[C@@H]1CC[C@H](NS(=O)(=O)c2cccc(F)c2)[C@H](CO)O1)c1ccccc1	nt	-1	nt	nt	-1	nt
COc1ccccc1NC(=O)CSc1nnc(-c2ccccc2)n1Cc1ccco1	nt	nt	nt	nt	nt	55*
O=C1NC(=S)N(S(=O)(=O)c2c(Cl)cccc2Cl)C1Cc1ccccc1 (stereo unspecified)	nt	nt	nt	nt	nt	86*
CC1CCCN(C(=O)c2ccccc2OC2CCN(S(C)(=O)=O)CC2)C1 (stereo unspecified)	-13	nt	nt	-1	2	-16
O=C(C[C@@H]1CC[C@@H]2[C@H](COC[C@H](O)CN2C(=O)c2ccc(F)cc2)O1)NCCCN1CCOCC1	nt	-2	nt	nt	-1	nt
O=C(Nc1cccc(Cl)c1)N1CCn2cccc2[C@H]1c1ccccc1F	nt	nt	nt	nt	nt	13
CCOC(=O)c1sc2ncn(C(CC)C(=O)OCC)c(=O)c2c1C (stereo unspecified)	-8	0	nt	-2	nt	-19
CN1CCN(CC(O)(c2ccc(Cl)cc2)c2ccc(Cl)cc2)CC1	-27	2	5	-7	1	-4
CCN(CC)CCCNc1nc2cc(OC)c(OC)cc2c2nc(-c3ccccc3)nn12	-10	2	72*	-2	nt	18
S=c1nc(-c2ccc(Cl)cc2)[nH][nH]1	-15	0	3	-2	12*	4
CN1CCN(CCCNc2nc3ccccc3c3nc(-c4ccccc4)nn23)CC1	2	nt	17	-2	2	-5

High-throughput results (PubChem BioAssay)
